Measurements as given in PubChem BioAssay (EPA / NIEHS).
More than one record can exist for a structure, and the calls need not agree. The source made the active and inactive calls. The calls were made as follows: active = hit-call score of the fitted dose curve at least 0.9, where 1 is the maximum; inactive = score below 0.9.

Experiments:
[1] = read-out: Urokinase-type plasminogen activator receptor (uPAR), PLAUR (gene 5329); assay: BSK_4H_uPAR: BioMAP Diversity Plus: 4H Assay for Urokinase-type plasminogen activator receptor (uPAR) Biomarker Activity (AID 2283030); conditions: primary human endothelial cells (HUVEC); actives raise or lower the signal
How it was run: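 HUVEC, 24 h post-dose; uPAR by ELISA; bidirectional fit vs DMSO baseline.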

[2] = read-out: Vascular endothelial growth factor receptor 2 (Homo sapiens) (UniProt P35968); assay: BSK_4H_VEGFRII: BioMAP Diversity Plus: 4H Assay for Vascular endothelial growth factor receptor 2 (VEGFR2) Biomarker Activity (AID 2283031); conditions: primary human endothelial cells (HUVEC); actives raise or lower the signal
How it was run: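 HUVEC (human primary), 4H system; 24 h post-dose; VEGFRII by ELISA; bidirectional curve fit vs DMSO baseline; gain or loss of signal scored.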

[3] = read-out: Human Leukocyte Antigen - DR isotype (HLADR), HLA-DRA (gene 3122); assay: BSK_BE3C_HLADR: BioMAP Diversity Plus: BE3C Assay for Human Leukocyte Antigen - DR isotype (HLADR) Biomarker Activity (AID 2283032); conditions: primary human bronchial epithelial cells; actives raise or lower the signal
How it was run: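 Chemicals are dosed onto BE3C bronchial epithelial cultures of human origin and left 24 h. HLA-DR is then measured by ELISA, and the endpoint is fitted in both directions using DMSO as the activity baseline.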

[4] = read-out: Vascular cell adhesion molecule 1 (VCAM1), VCAM1 (gene 7412); assay: BSK_4H_VCAM1: BioMAP Diversity Plus: 4H Assay for Vascular cell adhesion molecule 1 (VCAM1) Biomarker Activity (AID 2283033); conditions: primary human endothelial cells (HUVEC); actives raise or lower the signal;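 also: cell-surface VCAM-1 protein measured by ELISA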
How it was run: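 Chemicals are added to primary human umbilical vein endothelial cells. After 24 h, VCAM-1 levels are measured by ELISA. Values come from bidirectional fitting referenced to DMSO.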

[5] = read-out: Interferon-gamma inducible Protein 10 (IP10), CXCL10 (gene 3627); assay: BSK_BE3C_IP10: BioMAP Diversity Plus: BE3C Assay for Interferon-gamma inducible Protein 10 (IP10) Biomarker Activity (AID 2283034); conditions: primary human bronchial epithelial cells; actives raise or lower the signal
How it was run: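 IP-10 quantified by ELISA serves as the endpoint. Cells: primary human bronchial epithelium, read 24 h after compound addition. Activity is derived by bidirectional fitting with DMSO as negative control.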

[6] = read-out: Monokine induced gamma interferon (MIG), CXCL9 (gene 4283); assay: BSK_BE3C_MIG: BioMAP Diversity Plus: BE3C Assay for Monokine induced gamma interferon (MIG) Biomarker Activity (AID 2283035); conditions: primary human bronchial epithelial cells; actives raise or lower the signal;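 also: MIG protein measured by ELISA in BE3C cultures after 24 h of dosing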
How it was run: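 Dose cells (human primary bronchial epithelial), incubate 24 h, quantify MIG by ELISA, then fit concentration–response in both directions relative to DMSO control.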

[7] = read-out: Plasminogen activator inhibitor-1 (PAI1), SERPINE1 (gene 5054); assay: BSK_BE3C_PAI1: BioMAP Diversity Plus: BE3C Assay for Plasminogen activator inhibitor-1 (PAI1) Biomarker Activity (AID 2283037); conditions: primary human bronchial epithelial cells; actives raise or lower the signal
How it was run: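 Values derive from bidirectional fitting against DMSO baseline of PAI-1 levels, measured by ELISA in human bronchial epithelial cells 24 h after compound addition.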

[8] = read-out: urokinase plasminogen activator (uPA), PLAU (gene 5328); assay: BSK_BE3C_uPA: BioMAP Diversity Plus: BE3C Assay for urokinase plasminogen activator (uPA) Biomarker Activity (AID 2283038); conditions: primary human bronchial epithelial cells; actives raise or lower the signal;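 also: uPA protein level quantified by ELISA in cell cultures; uPA read one day after compound addition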
How it was run: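 ELISA read-out of uPA in human lung primary bronchial epithelial cultures, 24 h post-dosing. Gain or loss of signal fitted bidirectionally relative to DMSO baseline; cytotoxicity checked in parallel cultures via SRB total protein stain.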

[9] = read-out: Urokinase-type plasminogen activator receptor (uPAR), PLAUR (gene 5329); assay: BSK_BE3C_uPAR: BioMAP Diversity Plus: BE3C Assay for Urokinase-type plasminogen activator receptor (uPAR) Biomarker Activity (AID 2283039); conditions: primary human bronchial epithelial cells; actives raise or lower the signal;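 also: uPAR protein level measured by ELISA on the cells; cells exposed to compound for one day before measurement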
How it was run: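 Steps: dose human primary bronchial epithelial cells, incubate 24 h, measure uPAR by ELISA, then fit gain- or loss-of-signal response bidirectionally relative to DMSO.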

[10] = read-out: Interleukin-6 (IL6), IL6 (gene 3569); assay: BSK_CASM3C_IL6: BioMAP Diversity Plus: CASM3C Assay for Interleukin-6 (IL6) Biomarker Activity for (AID 2283040); conditions: primary human coronary artery smooth muscle cells; actives raise or lower the signal
[11] = read-out: Tissue plasminogen activator (tPA), PLAT (gene 5327); assay: BSK_BE3C_tPA: BioMAP Diversity Plus: BE3C Assay for Tissue plasminogen activator (tPA) Biomarker Activity (AID 2283041); conditions: primary human bronchial epithelial cells; actives raise or lower the signal;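 also: tPA level quantified by ELISA one day after compound addition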
How it was run: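 Gain- or loss-of-signal in tPA, measured by ELISA, derived by bidirectional fitting against DMSO. Cells: human primary bronchial epithelial; read at 24 h after chemical dosing.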

[12] = read-out: Interleukin-8 (IL8), CXCL8 (gene 3576); assay: BSK_CASM3C_IL8: BioMAP Diversity Plus: CASM3C Assay for Interleukin-8 (IL8) Biomarker Activity (AID 2283042); conditions: primary human coronary artery smooth muscle cells; actives raise or lower the signal;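 also: IL-8 protein level quantified by ELISA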
[13] = read-out: Human Leukocyte Antigen - DR isotype (HLADR), HLA-DRA (gene 3122); assay: BSK_CASM3C_HLADR: BioMAP Diversity Plus: CASM3C Assay for Human Leukocyte Antigen - DR isotype (HLADR) Biomarker Activity (AID 2283043); conditions: primary human coronary artery smooth muscle cells; actives raise or lower the signal;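 also: cell-surface HLA-DR protein level quantified by ELISA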
[14] = read-out: Macrophage colony-stimulating factor (MCSF), CSF1 (gene 1435); assay: BSK_CASM3C_MCSF: BioMAP Diversity Plus: CASM3C Assay for Macrophage colony-stimulating factor (MCSF) Biomarker Activity (AID 2283044); conditions: primary human coronary artery smooth muscle cells; actives raise or lower the signal;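 also: M-CSF protein amount quantified by ELISA after 24 h exposure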
[15] = read-out: Low-density lipoprotein receptor (LDLR), LDLR (gene 3949); assay: BSK_CASM3C_LDLR: BioMAP Diversity Plus: CASM3C Assay for Low-density lipoprotein receptor (LDLR) Biomarker Activity (AID 2283045); conditions: primary human coronary artery smooth muscle cells; actives raise or lower the signal;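 also: LDLR protein level on the cell surface quantified by ELISA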
[16] = read-out: Monocyte Chemoattractant Protein-1 (MCP1), CCL2 (gene 6347); assay: BSK_CASM3C_MCP1: BioMAP Diversity Plus: CASM3C Assay for Monocyte Chemoattractant Protein-1 (MCP1) Biomarker Activity (AID 2283046); conditions: primary human coronary artery smooth muscle cells; actives raise or lower the signal;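 also: MCP-1 level quantified by ELISA 24 h after dosing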
[17] = BSK_CASM3C_Proliferation: Cell Proliferation Assessment in the BioMAP Diversity Plus: CASM3C Assay (AID 2283047); conditions: primary human coronary artery smooth muscle cells;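 also: sulforhodamine B total protein stain as relative cell number at 560 nm; sub-confluent cells exposed 48 h before staining; fitted both ways against DMSO so gain or loss of cell number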
[18] = read-out: Monokine induced gamma interferon (MIG), CXCL9 (gene 4283); assay: BSK_CASM3C_MIG: BioMAP Diversity Plus: CASM3C Assay for Monokine induced gamma interferon (MIG) Biomarker Activity (AID 2283048); conditions: primary human coronary artery smooth muscle cells; actives raise or lower the signal;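 also: MIG protein level measured by ELISA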
[19] = read-out: serum amyloid A (SAA), SAA1 (gene 6288); assay: BSK_CASM3C_SAA: BioMAP Diversity Plus: CASM3C Assay for serum amyloid A (SAA) Biomarker Activity (AID 2283049); conditions: primary human coronary artery smooth muscle cells; actives raise or lower the signal;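 also: SAA protein level quantified by ELISA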

Structure (SMILES)	outcome [1]	outcome [2]	outcome [3]	outcome [4]	outcome [5]	outcome [6]	outcome [7]	outcome [8]	outcome [9]	outcome [10]	outcome [11]	outcome [12]	outcome [13]	outcome [14]	outcome [15]	outcome [16]	outcome [17]	outcome [18]	outcome [19]	AC50 [19]
C=CC(=O)OCC(F)(F)C(F)(F)C(F)(F)C(F)(F)C(F)(F)C(F)(F)C(F)(F)F	inactive	inactive	inactive	inactive	inactive	inactive	inactive	inactive	inactive	inactive	inactive	inactive	inactive	inactive	inactive	inactive	inactive	inactive	inactive	–
O=C(O)C(F)(F)C(F)(F)C(F)F	inactive	inactive	inactive	inactive	inactive	inactive	inactive	–	inactive	inactive	inactive	inactive	inactive	inactive	inactive	inactive	inactive	inactive	inactive	5.48 µM (active)
CCO[Si](CCC(F)(F)C(F)(F)C(F)(F)C(F)(F)C(F)(F)C(F)(F)F)(OCC)OCC	inactive	inactive	inactive	inactive	inactive	inactive	inactive	–	inactive	inactive	inactive	inactive	inactive	inactive	inactive	inactive	inactive	inactive	inactive	–
C=CC(F)(F)C(F)(F)C(F)(F)C(F)(F)C(F)(F)C(F)(F)C(F)(F)C(F)(F)F	inactive	inactive	inactive	inactive	inactive	inactive	inactive	–	inactive	inactive	inactive	inactive	inactive	inactive	inactive	inactive	inactive	inactive	inactive	–
FC(F)(F)C(F)(F)C(F)(F)CI	inactive	inactive	inactive	inactive	inactive	inactive	inactive	–	inactive	inactive	inactive	inactive	inactive	inactive	inactive	inactive	inactive	inactive	inactive	–
